This is an account of results in a collection of fitness landscapes (doi:10.1126/science.1257360).

Over roughly 140,000 sequences, “enrichment ratio after two sorts for PhoP signalling” has its median near 0; the highest 2% begin near 11. The sample as a whole holds a higher share of the highest values than the screen did. Bounds are passed on as bounds.

To fix the notation:
B1: PhoQ; a variant is named by its letters at X, in order, P23837 (parent)
chain: MKKLLRLFFPLSLRVRFLLATAAVVLVLSLAYGMVALIGYSVSFDKTTFRLLRGESNLFYTLAKWENNKLHVELPENIDKQSPTMTLIYDENGQLLWAQRDVPWLMKMIQPDWLKSNGFHEIEADVNDTSLLLSGDHSIQQQLQEVREDDDDAEMTHSVAVNVYPATSRMPKLTIVVVDTIPVELKSSYMVWSWFIYVLSANLLLVIPLLWVAAWWSLRPIEALAKEVRELEEHNRELLNPATTRELTSLVRNLNRLLKSERERYDKYRTTLTDLTHSLKTPLXXLQXXLRSLRSEKMSVSDAEPVMLEQISRISQQIGYYLHRASMRGGTLLSRELHPVAPLLDNLTSALNKVYQRKGVNISLDISPEISFVGEQNDFVEVMGNVLDNACKYCLEFVEISARQTDEHLYIVVEDDGPGIPLSKREVIFDRGQRVDTLRPGQGVGLAVAREITEQYEGKIVAGESMLGGARMEVIFGRQHSAPKDE

In this experiment the parent is B1. Description: enrichment ratio after two sorts for PhoP signalling (ratio (wild type AVST 3.29)); higher = more functional. The conditions noted are these: with PhoP (E. coli).
For the variant QVPD, the enrichment ratio is not above 0.25.

Turning to ENFI, the enrichment ratio is not above 0.25.

Regarding QKFY, the enrichment ratio was not above 0.25.

Regarding SGLN, the enrichment ratio was determined as 10.9.

For the variant VRCN, the enrichment ratio was not above 0.25.

For ASLN, the enrichment ratio was determined as 9.05.

Consider HWCN, for which the enrichment ratio is not above 0.25.

For SGCK, the enrichment ratio amounted to 8.85.

For the variant SGCN, the enrichment ratio stood at 11.5.

Consider TDCN, for which the enrichment ratio amounted to 15.7.

Turning to ANCN, the enrichment ratio stood at 33.

For KDCN, the enrichment ratio was not above 0.25.

Turning to ASCN, the enrichment ratio is 15.3.

As for LTCN, the enrichment ratio is not above 0.25.

As for ANLN, the enrichment ratio amounted to 8.47.

Regarding MIMG, the enrichment ratio was not above 0.25.

Take MYAM: the enrichment ratio is not above 0.25.

In the case of RCLW, the enrichment ratio was not above 0.25.

SMWE: the enrichment ratio was not above 0.25.

As for ALQI, the enrichment ratio was not above 0.25.

With PLLC, the enrichment ratio is not above 0.25.

As for MISF, the enrichment ratio was 3.65.

Regarding AALN, the enrichment ratio is 8.23.

As to TTCN, the enrichment ratio was determined as 11.9.

In the case of YTCN, the enrichment ratio was not above 0.25.

As to AACN, the enrichment ratio is 12.7.

In the case of KACN, the enrichment ratio was not above 0.25.

Turning to LWCN, the enrichment ratio is not above 0.25.

For KGPM, the enrichment ratio is not above 0.25.

On to SMIS, for which the enrichment ratio was not above 0.25.

In the case of NEVI, the enrichment ratio came out at 4.98.

With TEND, the enrichment ratio came to 23.1.

On to MCVI, for which the enrichment ratio was not above 0.25.

On to TEVI, for which the enrichment ratio was found to be 12.8.

Turning to MEVI, the enrichment ratio was 18.2.

Take TEVA: the enrichment ratio amounted to 6.58.

Take TEYD: the enrichment ratio was not above 0.25.

With MMVI, the enrichment ratio is not above 0.25.

In the case of NENM, the enrichment ratio was not above 0.25.

Take MENM: the enrichment ratio is not above 0.25.

On to TENM, for which the enrichment ratio stood at 15.7.

As to TEGD, the enrichment ratio was not above 0.25.

For ESVY, the enrichment ratio was not above 0.25.

Turning to NGGL, the enrichment ratio is not above 0.25.

As for LFQL, the enrichment ratio was not above 0.25.

Turning to KSDP, the enrichment ratio is not above 0.25.

Consider FMMA, for which the enrichment ratio was not above 0.25.

Consider TENY, for which the enrichment ratio came out at 11.3.

With TENS, the enrichment ratio worked out at 8.17.

Consider TENL, for which the enrichment ratio turned out to be 6.63.

For the variant PRSQ, the enrichment ratio is not above 0.25.

In the case of TGHK, the enrichment ratio was not above 0.25.

Regarding FSEI, the enrichment ratio was not above 0.25.

As for AAMG, the enrichment ratio worked out at 9.84.

For the variant QEST, the enrichment ratio came out at 1.97.

Take TEST: the enrichment ratio worked out at 23.4.

For FTST, the enrichment ratio was not above 0.25.

As for YTST, the enrichment ratio was not above 0.25.

With YEST, the enrichment ratio was 12.8.

As to SQST, the enrichment ratio turned out to be 6.97.

Take NEST: the enrichment ratio was determined as 3.45.

Regarding SEST, the enrichment ratio is 18.4.

SRST: the enrichment ratio was not above 0.25.

Turning to PLIK, the enrichment ratio is not above 0.25.

On to AQAT, for which the enrichment ratio worked out at 5.01.

For the variant SLNT, the enrichment ratio is not above 0.25.

With FKYM, the enrichment ratio is not above 0.25.

As to TASH, the enrichment ratio was found to be 11.7.

KASH: the enrichment ratio was not above 0.25.

As to TANH, the enrichment ratio is not above 0.25.

On to TAKH, for which the enrichment ratio was not above 0.25.

Consider HFAH, for which the enrichment ratio was not above 0.25.

Consider TAAH, for which the enrichment ratio is 19.2.

As for YMQV, the enrichment ratio is not above 0.25.

As to FCDV, the enrichment ratio was not above 0.25.

As for WINR, the enrichment ratio is not above 0.25.

With TIWI, the enrichment ratio is not above 0.25.

TIWS: the enrichment ratio worked out at 15.7.

As to TIYI, the enrichment ratio came to 4.29.

With AIQI, the enrichment ratio was found to be 0.475.

In the case of TINR, the enrichment ratio came to 15.4.

Consider TIRA, for which the enrichment ratio is not above 0.25.

Take TIQI: the enrichment ratio was determined as 12.3.

Consider RIQI, for which the enrichment ratio was not above 0.25.

On to TITS, for which the enrichment ratio turned out to be 15.9.

In the case of RINR, the enrichment ratio is not above 0.25.

Consider TIRM, for which the enrichment ratio is 5.12.

In the case of KTHN, the enrichment ratio is not above 0.25.

For the variant SPNA, the enrichment ratio is not above 0.25.

As for NRQT, the enrichment ratio was not above 0.25.

For the variant APHK, the enrichment ratio is not above 0.25.

Consider IMQV, for which the enrichment ratio is not above 0.25.

For LPRC, the enrichment ratio is not above 0.25.

Turning to EVLG, the enrichment ratio was not above 0.25.

Turning to PSEG, the enrichment ratio is not above 0.25.

Turning to WISS, the enrichment ratio was not above 0.25.

With TINL, the enrichment ratio was 9.31.

As for WISC, the enrichment ratio is not above 0.25.

With RINN, the enrichment ratio was not above 0.25.

Consider TISC, for which the enrichment ratio is 15.

As to TISS, the enrichment ratio came out at 11.9.

In the case of TIMG, the enrichment ratio worked out at 3.15.

On to TINN, for which the enrichment ratio turned out to be 12.6.

For the variant TIEG, the enrichment ratio turned out to be 11.8.

With TISA, the enrichment ratio worked out at 10.6.

For the variant RISC, the enrichment ratio is not above 0.25.

Turning to WFHG, the enrichment ratio was not above 0.25.

Take MFFV: the enrichment ratio is not above 0.25.

SPGL: the enrichment ratio is not above 0.25.

For VISE, the enrichment ratio is not above 0.25.

As for FCRN, the enrichment ratio is not above 0.25.

Consider TIDV, for which the enrichment ratio is not above 0.25.

TIAN: the enrichment ratio turned out to be 19.6.

With TIWV, the enrichment ratio is not above 0.25.

With TITV, the enrichment ratio came out at 15.1.

Regarding TIKH, the enrichment ratio is not above 0.25.

Regarding TIMV, the enrichment ratio turned out to be 1.5.

Regarding WITV, the enrichment ratio is not above 0.25.

TIFI: the enrichment ratio was found to be 0.264.

Take RIAN: the enrichment ratio is not above 0.25.

As to TIYV, the enrichment ratio amounted to 16.6.

As for TIQN, the enrichment ratio is 5.05.

Turning to TIQH, the enrichment ratio amounted to 12.6.

Consider PPYV, for which the enrichment ratio was not above 0.25.

EETS: the enrichment ratio was not above 0.25.

With VSPI, the enrichment ratio is not above 0.25.

With TIFC, the enrichment ratio is not above 0.25.

TIVK: the enrichment ratio is not above 0.25.

For the variant TIFP, the enrichment ratio was not above 0.25.

Consider TITC, for which the enrichment ratio was 12.2.

On to TIQQ, for which the enrichment ratio worked out at 16.4.

Turning to TINK, the enrichment ratio was 7.27.

As to AIAA, the enrichment ratio was 9.24.

With TIQP, the enrichment ratio is not above 0.25.

Consider TIAD, for which the enrichment ratio is not above 0.25.

For the variant TIGS, the enrichment ratio was found to be 15.

Consider TIAA, for which the enrichment ratio stood at 12.

As for TIFA, the enrichment ratio was not above 0.25.

Regarding AMHL, the enrichment ratio was not above 0.25.

With PQHY, the enrichment ratio was not above 0.25.

Consider EMES, for which the enrichment ratio is not above 0.25.

Regarding LHSI, the enrichment ratio was not above 0.25.

Regarding LTDV, the enrichment ratio was not above 0.25.

Turning to PMYR, the enrichment ratio is not above 0.25.

For the variant LERK, the enrichment ratio was not above 0.25.

Consider TIEH, for which the enrichment ratio amounted to 27.9.

As to TIQR, the enrichment ratio was determined as 16.

As to TIGR, the enrichment ratio was 5.97.

In the case of RIEH, the enrichment ratio is not above 0.25.

As to TINH, the enrichment ratio amounted to 34.4.

For the variant TIMD, the enrichment ratio is not above 0.25.

As for TITH, the enrichment ratio was determined as 1.26.

With TINT, the enrichment ratio was determined as 4.95.
